Source: the supplement of paper PMC10849652
Targets with a hit are over-represented here; the source holds about 7,900 in all. About 0.6% of all pairs of compound and target were hits. Values without a mark were called inactive.

How the values were obtained:
Test in all cases: log2 fold change, soluble protein after heating vs DMSO (PISA); higher = thermal stabilisation; K562 cells, 10 uM, 30 min; active = over 0.2 and 3.5 SD of the protein, either way, in both replicates (recomputed)
[1] = compound: COC1=CC=C(C=C1)CN2C=CC3=C2C=C(C=C3)C(=O)NO
Outline: (§1)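 For each measurement, 10 μM compound was applied for 30 min to K562 cells at 2×10^6 cells/mL. Aliquots were heated for 3 min across 48°C-58°C, pooled, and extracted in PBS with 0.5% NP-40 at 4°C; the supernatant after 21,000xg for 90 min was soluble protein. This was quantified by TMTpro 16plex LC-MS/MS with channel sums equalised, and thermal stability was reported relative to control samples from duplicates, on a log2 fold-change scale.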

[2] = compound: CON(C)C(=O)N1N=C(c2cc(F)ccc2F)S[C@@]1(CCCN)c1ccccc1 [filanesib]
Outline: as §1

[3] = compound: CO[C@H]1C[C@@H]2CC[C@@H](C)[C@@](O)(O2)C(=O)C(=O)N2CCCC[C@H]2C(=O)O[C@H]([C@H](C)C[C@@H]2CC[C@H](n3cnnn3)[C@H](OC)C2)CC(=O)[C@H](C)/C=C(\C)[C@@H](O)[C@@H](OC)C(=O)[C@H](C)C[C@H](C)/C=C/C=C/C=C/1C [zotarolimus]
Outline: as §1

[4] = compound: COc1cc(C(=O)O)ccc1NC(=O)[C@@H]1N[C@@H](CC(C)(C)C)[C@](C#N)(c2ccc(Cl)cc2F)[C@H]1c1cccc(Cl)c1F [idasanutlin]
Outline: as §1

[5] = compound: COc1cc(Nc2ncc3c(n2)-c2ccc(Cl)cc2C(c2c(F)cccc2OC)=NC3)ccc1C(=O)O [alisertib]
Outline: as §1

[6] = compound: COc1cc2nc(-c3cc(F)ccc3O)nc(N[C@@H]3CNC[C@H]3C(C)(C)O)c2cc1OC
Outline: as §1

[7] = compound: COc1cc2ncnc(Nc3ccc(F)c(Cl)c3)c2cc1OCCCN1CCOCC1 [gefitinib]
Outline: as §1

[8] = compound: COc1cccc2cc(-c3nc([C@H]4CC[C@H](C(=O)O)CC4)n4ncnc(N)c34)[nH]c12
Outline: as §1

[9] = compound: CS(=O)(=O)CCNCc1ccc(-c2ccc3ncnc(Nc4ccc(OCc5cccc(F)c5)c(Cl)c4)c3c2)o1 [lapatinib]
Outline: as §1

[10] = compound: CS(=O)(=O)N1CCN(Cc2cc3nc(-c4cccc5[nH]ncc45)nc(N4CCOCC4)c3s2)CC1 [pictilisib]
Outline: as §1

[11] = compound: CS(=O)(=O)c1ccc(-c2cnc(N)c(C(=O)Nc3ccccc3)n2)cc1
Outline: as §1

[12] = compound: C[C@@H](Oc1cc(-c2cnn(C3CCNCC3)c2)cnc1N)c1c(Cl)ccc(F)c1Cl [crizotinib]
Outline: as §1

[13] = compound: C[C@@H]1COCCN1C2=NC(=NC(=C2)C3(CC3)S(=O)(=O)C)C4=C5C=CNC5=CC=C4
Outline: as §1

[14] = compound: C[C@H](C1=CC=C(C=C1)C(=O)NC2=C3C=CNC3=NC=C2)N
Outline: as §1

[15] = compound: C[C@H](Nc1ncnc2nc[nH]c12)c1cc2cccc(Cl)c2c(=O)n1-c1ccccc1 [duvelisib]
Outline: as §1

[16] = compound: Cc1cc(Nc2cc(CN3CCOCC3)c3nc(C)c(Cc4ccc(Cl)cc4F)n3n2)n[nH]1 [gandotinib]
Outline: as §1

[17] = compound: Cc1cc(Nc2cc(N3CCN(C)CC3)nc(Sc3ccc(NC(=O)C4CC4)cc3)n2)n[nH]1 [tozasertib]
Outline: as §1

[18] = compound: Cc1cc(SCc2sc(-c3ccc(C(F)(F)F)cc3)nc2C)ccc1OCC(=O)O
Outline: as §1

[19] = compound: Cc1ccc(-n2nc(C(C)(C)C)cc2NC(=O)Nc2ccc(OCCN3CCOCC3)c3ccccc23)cc1 [doramapimod]
Outline: as §1

[20] = compound: Cc1ccc(C(=O)N(CCCN)[C@@H](c2nc3cc(Cl)ccc3c(=O)n2Cc2ccccc2)C(C)C)cc1 [ispinesib]
Outline: as §1

Sequence of UniProt P53634 (P53634 whole entry, looked up): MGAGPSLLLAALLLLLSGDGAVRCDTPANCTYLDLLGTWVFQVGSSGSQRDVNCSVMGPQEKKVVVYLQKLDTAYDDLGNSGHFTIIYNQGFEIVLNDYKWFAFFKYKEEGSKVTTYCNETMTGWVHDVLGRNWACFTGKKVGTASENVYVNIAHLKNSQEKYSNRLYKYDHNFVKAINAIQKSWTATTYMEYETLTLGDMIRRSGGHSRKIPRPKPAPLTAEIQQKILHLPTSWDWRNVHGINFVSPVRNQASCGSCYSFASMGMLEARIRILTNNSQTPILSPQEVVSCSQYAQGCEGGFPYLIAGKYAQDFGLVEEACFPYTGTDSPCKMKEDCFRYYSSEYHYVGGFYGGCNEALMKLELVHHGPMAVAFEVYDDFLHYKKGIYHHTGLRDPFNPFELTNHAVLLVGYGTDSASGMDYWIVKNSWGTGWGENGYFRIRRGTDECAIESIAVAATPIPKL
Sequence of UniProt Q9GZT9 (Q9GZT9 whole entry, looked up): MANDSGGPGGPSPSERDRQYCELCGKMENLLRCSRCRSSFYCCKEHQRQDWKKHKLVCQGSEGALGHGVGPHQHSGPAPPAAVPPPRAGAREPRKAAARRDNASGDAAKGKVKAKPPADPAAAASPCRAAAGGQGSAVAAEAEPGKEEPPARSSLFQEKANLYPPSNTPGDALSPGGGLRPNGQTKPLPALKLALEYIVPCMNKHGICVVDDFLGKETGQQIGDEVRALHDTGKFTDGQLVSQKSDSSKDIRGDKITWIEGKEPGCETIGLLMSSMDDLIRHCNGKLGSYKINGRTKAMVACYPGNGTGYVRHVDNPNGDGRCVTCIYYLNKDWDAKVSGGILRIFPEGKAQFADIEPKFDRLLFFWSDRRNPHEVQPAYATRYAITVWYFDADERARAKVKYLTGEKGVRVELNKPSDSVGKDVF
Sequence of UniProt P17844 (P17844 whole entry, looked up): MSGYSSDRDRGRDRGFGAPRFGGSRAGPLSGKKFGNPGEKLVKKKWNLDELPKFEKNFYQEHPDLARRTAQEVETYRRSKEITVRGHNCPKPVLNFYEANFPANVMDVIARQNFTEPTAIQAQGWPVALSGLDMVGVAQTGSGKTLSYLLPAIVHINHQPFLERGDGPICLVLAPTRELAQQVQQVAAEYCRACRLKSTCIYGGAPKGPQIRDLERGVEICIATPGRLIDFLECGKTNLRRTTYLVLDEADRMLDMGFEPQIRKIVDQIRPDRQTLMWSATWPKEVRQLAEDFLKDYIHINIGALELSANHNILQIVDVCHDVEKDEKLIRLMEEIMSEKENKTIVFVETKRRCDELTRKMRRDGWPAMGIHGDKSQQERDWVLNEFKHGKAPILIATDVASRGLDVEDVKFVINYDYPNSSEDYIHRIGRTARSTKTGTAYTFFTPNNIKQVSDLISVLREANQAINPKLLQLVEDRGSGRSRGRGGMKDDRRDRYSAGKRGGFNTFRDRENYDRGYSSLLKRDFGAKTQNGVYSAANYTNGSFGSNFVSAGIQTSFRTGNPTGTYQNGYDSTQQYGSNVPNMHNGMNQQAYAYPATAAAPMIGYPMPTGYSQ
Sequence of UniProt Q9UBM7 (Q9UBM7 whole entry, looked up): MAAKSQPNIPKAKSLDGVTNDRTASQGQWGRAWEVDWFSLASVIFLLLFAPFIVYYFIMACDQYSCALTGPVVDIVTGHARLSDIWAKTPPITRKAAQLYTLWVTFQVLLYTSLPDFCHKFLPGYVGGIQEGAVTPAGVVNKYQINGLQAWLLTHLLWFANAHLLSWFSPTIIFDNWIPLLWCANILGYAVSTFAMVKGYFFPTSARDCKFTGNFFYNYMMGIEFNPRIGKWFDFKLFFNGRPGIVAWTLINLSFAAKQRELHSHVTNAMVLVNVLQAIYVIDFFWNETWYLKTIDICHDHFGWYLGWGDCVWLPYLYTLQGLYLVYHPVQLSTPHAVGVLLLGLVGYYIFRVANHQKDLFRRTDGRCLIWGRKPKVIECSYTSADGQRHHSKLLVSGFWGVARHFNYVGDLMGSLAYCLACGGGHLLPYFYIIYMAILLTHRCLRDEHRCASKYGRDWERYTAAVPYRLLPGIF
Sequence of UniProt Q16531 (Q16531 whole entry, looked up): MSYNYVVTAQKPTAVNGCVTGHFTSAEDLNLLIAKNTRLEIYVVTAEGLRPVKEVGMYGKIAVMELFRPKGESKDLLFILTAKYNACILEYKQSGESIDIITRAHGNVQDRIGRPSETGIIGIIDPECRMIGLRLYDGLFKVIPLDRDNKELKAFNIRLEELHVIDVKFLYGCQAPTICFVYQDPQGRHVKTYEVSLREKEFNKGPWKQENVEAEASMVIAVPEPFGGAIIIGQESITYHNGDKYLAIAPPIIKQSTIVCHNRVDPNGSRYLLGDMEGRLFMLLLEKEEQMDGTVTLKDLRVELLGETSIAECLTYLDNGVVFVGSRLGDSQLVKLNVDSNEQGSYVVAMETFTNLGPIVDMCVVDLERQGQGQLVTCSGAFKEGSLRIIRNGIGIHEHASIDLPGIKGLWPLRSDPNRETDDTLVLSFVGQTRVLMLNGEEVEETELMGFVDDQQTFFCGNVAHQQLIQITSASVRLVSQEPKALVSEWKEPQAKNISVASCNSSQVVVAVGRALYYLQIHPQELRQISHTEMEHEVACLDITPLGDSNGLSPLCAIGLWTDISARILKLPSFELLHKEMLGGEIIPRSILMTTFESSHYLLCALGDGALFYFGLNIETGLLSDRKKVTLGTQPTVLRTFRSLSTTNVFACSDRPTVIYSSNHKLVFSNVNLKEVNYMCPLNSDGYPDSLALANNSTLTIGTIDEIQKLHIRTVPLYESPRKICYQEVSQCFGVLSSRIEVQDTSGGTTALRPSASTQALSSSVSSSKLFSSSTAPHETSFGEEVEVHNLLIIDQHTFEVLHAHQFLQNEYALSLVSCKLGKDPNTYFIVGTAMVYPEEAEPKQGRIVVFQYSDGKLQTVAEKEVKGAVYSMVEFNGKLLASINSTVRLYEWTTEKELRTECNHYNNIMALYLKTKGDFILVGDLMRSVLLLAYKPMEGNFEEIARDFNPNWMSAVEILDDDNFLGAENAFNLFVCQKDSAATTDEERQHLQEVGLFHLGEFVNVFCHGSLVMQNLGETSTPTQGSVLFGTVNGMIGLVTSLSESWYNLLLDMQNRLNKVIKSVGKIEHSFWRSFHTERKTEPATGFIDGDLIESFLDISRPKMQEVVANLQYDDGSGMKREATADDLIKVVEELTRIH
Sequence of UniProt P25685 (P25685 whole entry, looked up): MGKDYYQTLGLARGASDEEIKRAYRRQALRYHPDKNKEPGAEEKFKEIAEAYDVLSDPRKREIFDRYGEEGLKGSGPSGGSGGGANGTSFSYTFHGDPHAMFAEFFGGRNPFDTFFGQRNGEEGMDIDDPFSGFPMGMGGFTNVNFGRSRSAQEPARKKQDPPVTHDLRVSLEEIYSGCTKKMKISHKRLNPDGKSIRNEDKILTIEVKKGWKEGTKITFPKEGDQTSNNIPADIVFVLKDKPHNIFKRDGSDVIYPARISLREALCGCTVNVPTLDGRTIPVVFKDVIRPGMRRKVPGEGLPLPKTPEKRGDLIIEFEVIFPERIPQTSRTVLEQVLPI
Sequence of UniProt O60888 (O60888 whole entry, looked up): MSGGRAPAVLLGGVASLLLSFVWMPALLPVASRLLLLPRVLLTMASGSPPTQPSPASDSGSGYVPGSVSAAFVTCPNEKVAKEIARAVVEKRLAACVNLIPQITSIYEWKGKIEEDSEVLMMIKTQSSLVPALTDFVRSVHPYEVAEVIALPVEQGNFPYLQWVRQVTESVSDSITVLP
Sequence of UniProt P25774 (P25774 whole entry, looked up): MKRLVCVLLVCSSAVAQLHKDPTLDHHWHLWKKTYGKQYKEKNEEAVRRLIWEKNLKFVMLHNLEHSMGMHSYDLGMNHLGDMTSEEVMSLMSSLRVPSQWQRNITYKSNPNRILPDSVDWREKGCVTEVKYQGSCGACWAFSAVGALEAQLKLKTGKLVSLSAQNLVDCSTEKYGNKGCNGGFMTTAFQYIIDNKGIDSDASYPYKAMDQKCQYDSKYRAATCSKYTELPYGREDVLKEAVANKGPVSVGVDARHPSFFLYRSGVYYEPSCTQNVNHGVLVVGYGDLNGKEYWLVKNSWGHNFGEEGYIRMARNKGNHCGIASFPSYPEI
Sequence of UniProt Q9H773 (Q9H773 whole entry, looked up): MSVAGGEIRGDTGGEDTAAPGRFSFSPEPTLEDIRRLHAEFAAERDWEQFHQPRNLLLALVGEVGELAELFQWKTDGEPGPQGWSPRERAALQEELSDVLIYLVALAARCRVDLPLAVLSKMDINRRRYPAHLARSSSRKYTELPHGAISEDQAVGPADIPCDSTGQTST

Row | Target | log2 fold change [1] | log2 fold change [2] | log2 fold change [3] | log2 fold change [4] | log2 fold change [5] | log2 fold change [6] | log2 fold change [7] | log2 fold change [8] | log2 fold change [9] | log2 fold change [10] | log2 fold change [11] | log2 fold change [12] | log2 fold change [13] | log2 fold change [14] | log2 fold change [15] | log2 fold change [16] | log2 fold change [17] | log2 fold change [18] | log2 fold change [19] | log2 fold change [20]
1 | DDX5 (UniProt P17844) | 0.118 | 0.013 | 0.062 | 0.024 | 0.006 | 0.088 | 0.031 | 0.004 | 0.02 | 0.097 | 0.035 | -0.16 | 0.135 | 0.125 | 0.041 | -0.016 | 0.012 | 0.165 | -0.044 | 0.052
2 | DHCR7 (UniProt Q9UBM7) | -0.182 | -0.025 | -0.088 | -0.278 | 0.01 | 0.101 | 0.088 | -0.167 | -0.009 | -0.115 | -0.003 | 0.192 | -0.085 | 0.089 | -0.029 | -0.304 | -0.055 | 0.051 | 0.049 | -0.056
3 | CTSC (UniProt P53634) | 0.019 | -0.065 | 0.001 | -0.024 | 0.021 | -0.04 | 0.036 | 0.026 | -0.031 | 0.083 | 0.042 | -0.037 | -0.015 | -0.062 | 0.018 | 0 | 0.063 | -0.047 | 0.013 | -0.057
4 | CUTA isoform 2 (UniProt O60888) | 0.248 | 0.108 | -0.159 | 0.002 | -0.055 | -0.225 | 0.037 | 0.012 | 0.023 | -0.358 | 0.073 | -0.045 | 0.021 | -0.001 | 0.01 | 0.131 | -0.05 | -0.049 | -0.019 | 0.109
5 | DDB1 (UniProt Q16531) | -0.024 | -0.015 | -0.017 | -0.029 | -0.06 | 0.006 | -0.012 | 0.061 | -0.022 | 0.025 | 0.005 | 0.033 | 0.026 | -0.039 | 0.02 | -0.028 | -0.013 | -0.037 | -0.033 | 0.009
6 | EGLN1 (UniProt Q9GZT9) | -0.361 (active) | -0.07 | -0.022 | -0.004 | 0.018 | 0.018 | 0.022 | -0.074 | 0.01 | 0.009 | 0.01 | -0.029 | -0.064 | -0.035 | 0.029 | -0.036 | 0.044 | 0 | -0.014 | -0.04
7 | DCTPP1 (UniProt Q9H773) | 0.023 | -0.02 | 0.083 | -0.061 | -0.067 | -0.091 | 0 | 0.038 | -0.058 | -0.05 | -0.025 | 0.142 | 0.179 | -0.177 | 0.072 | -0.004 | 0.024 | -0.064 | -0.002 | 0.203
8 | CTSS (UniProt P25774) | 0.019 | 0.051 | -0.081 |  |  |  |  |  |  | -0.043 | -0.007 | 0.063 |  | 0.059 | 0.01 | 0.018 | -0.114 | 0.045 | 0.043 | 0.049
9 | DNAJB1 (UniProt P25685) | 0.07 | -0.013 | 0.007 | -0.032 | -0.063 | 0.046 | 0.06 | 0.003 | -0.032 | 0.005 | -0.004 | -0.004 | 0.084 | 0 | 0.045 | -0.041 | -0.001 | 0.059 | -0.018 | 0.019
